Bioassay records: PubChem BioAssay, several laboratories
CYP2C9 activ: human CYP2C9 activators, primary screen, biochemical, luminescence | Cytochrome P450 2C9 (Homo sapiens), P11712 | recombinant CYP2C9, luciferin-H conversion; stronger effect = higher value; factor 1 = untreated enzyme, 0 = blocked | activation factor at 5 µM | 96,000 tested, 1.4% active;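 active = activation factor of 2 or more for CYP2C9 at a 5 µM dose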
Cav3 T inh: Cav3.2 calcium influx blockers – cell-based, Fluo-4 calcium fluorescence, FDSS, MLSMR library, primary screen. Voltage-dependent T-type calcium channel subunit alpha-1H (Homo sapiens), O95180. 100,000 tested, 4% active. Cav3.2-expressing cells; stronger effect = lower value. B-score at 10 µM. AID 449739, 2010;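 active = single-dose well whose peak fluorescence ratio is a statistical outlier from its plate by either plate-standardised score or position-corrected B-score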
CYP2C19 inh: blockers of cytochrome P450 2C19 activity – biochemical, luminescence, ADME assay, primary screen | P33261 | CYP2C19 Supersomes, luciferin-H EGE luminescence, 30 min | inhibition, % at 5 µM | 96,000 tested, 21% active;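 active = CYP2C19 inhibition above a set limit at 5 µM in the primary screen, cut at about 50% in these data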
CYP2C19 activ: human CYP2C19 activators, primary screen, biochemical, luminescence; activation factor at 5 µM; 96,000 tested, under 10 active; recombinant CYP2C19, luciferin-H EGE luminescence; stronger effect = higher value; 0 = fully inhibited enzyme, 1 = untreated enzyme;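 active = activation factor of at least 2 at 5 µM in the primary screen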
CYP2C9 inhib: blockers of cytochrome P450 2C9 activity – biochemical, luminescence, ADME assay, primary screen; CYP2C9 Supersomes, luciferin-H conversion; P11712; AID 777, 2007; 96,000 tested, 20% active; inhibition, % at 5 µM;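 active = blocking of liver enzyme CYP2C9 beyond about 50% at 5 µM, limit read from the data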
A number is an active result; 0 = inactive; - = no result given. In the library only some 27% were active in any assay of this set; here they are far more common.

SMILES	CYP2C9 activ	Cav3 T inh	CYP2C19 inh	CYP2C19 activ	CYP2C9 inhib
CCS(=O)(=O)c1ccc(S(=O)(=O)CC)s1	0	0	0	0	0
Cc1cc(C)nc(SCc2nc(N)nc(-c3ccccc3O)n2)n1	0	0	85.1	0	0
CCOC(=O)c1c(NC(=O)CN2CCCCC2)sc2c1CCN(C(=O)OCC)C2	0	0	65	0	0
CC1(C)Oc2ccc(C(=O)N3CCCC3)cc2N(CC(=O)NCc2ccccc2)C1=O	0	0	0	0	0
CS(=O)(=O)N1CCCC(C(=O)NCCN2CCC(Cc3ccccc3)CC2)C1 (stereo not drawn)	0	0	64.2	0	0
O=C(O)CCc1ccc(-c2ccccc2)n1NC(=O)c1sc2ccccc2c1Cl	0	0	0	0	0
CCOC(=O)c1ccc(NC(=O)COc2ccc(S(=O)(=O)N3CCCC3)cc2)cc1	0	0	0	0	0
O=C(c1ccco1)c1cn[nH]c1-c1ccc(Cl)cc1O	0	0	92.1	0	50.8
CC(=O)Nc1ccc(NC(=O)CSc2nnc(-c3ccccc3)n2Cc2ccc3c(c2)OCO3)cc1	0	0	0	0	0
CCCOC(=O)Nc1nnc(CCC)s1	0	0	0	0	0
O=C(Nc1ccc(S(=O)(=O)NC2CCCC2)cc1)c1cnccn1	0	0	0	0	94.7
C[C@H]1CCC[C@@]2(O[C@H](CCO)C[C@@H](O)[C@@H]2O)O1	-	0	-	-	-
O=C(N/N=C/c1cccn1-c1ccc([N+](=O)[O-])cc1)C(O)c1ccccc1 (stereo not drawn)	0	0	0	0	0
O=C(CSc1nc2ccccc2s1)NCCOc1ccc(Cl)cc1	0	-6.19	0	0	0
CC(/C=N/NC(=O)Cc1cc(=O)[nH][nH]1)=C\c1ccccc1	0	0	0	0	0
CCN1CCN(CCCNC(=O)c2cc3sccc3n2CC)CC1	0	0	0	0	0
N#CC(c1ccc(Cl)cc1)c1ccc2c(C(F)(F)F)cc(C(F)(F)F)nc2n1 (stereo not drawn)	0	0	77.1	0	75.9
Cc1ccc(-n2c(SCC(=O)Nc3ccc4cn[nH]c4c3)nnc2-c2ccco2)cc1	0	0	0	0	0
CC(=O)C1=C(C)NC(SCC(=O)c2ccc(Cl)cc2)=C(C#N)C1CC(C)C (stereo not drawn)	0	0	99.1	0	95.2
Cc1ccc(-c2cccc(C(=O)NCCc3ccccc3)n2)c2ccccc12	-	0	-	-	-
C=CCNC(=O)C1CC(=O)N(c2ccc(OCC(=O)Nc3cccc(OC)c3)cc2)C1 (stereo not drawn)	0	0	0	0	56
Cn1c(=O)c2c(nc(CN3CCC(C(N)=O)CC3)n2Cc2ccccc2F)n(C)c1=O	0	0	0	0	0
COc1ccc(-c2noc(CN(C(=O)c3c(-c4ccccc4Cl)noc3C)C(C)C)n2)cc1	0	0	62	0	57
CN(C)S(=O)(=O)N1CCN(CC(=O)Nc2cc(Cl)ccc2Cl)CC1	0	0	71.5	0	0
C=CCSC1=Nc2sccc2C2=NC(=O)CN12	0	-	0	0	0
SMILES	CYP2C9 activ	Cav3 T inh	CYP2C19 inh	CYP2C19 activ	CYP2C9 inhib
COc1ccc(NC(=O)OC(C)C)cc1	0	0	0	0	0
COC(=O)c1cccnc1-n1c(=O)c2cccnc2n(Cc2cccc(OC)c2)c1=O	0	-	77.5	0	0
COc1ccc(-c2nnc(SCC(=O)NCc3ccco3)o2)cc1	0	0	65	0	0
CCn1cc(C(=O)NCc2ccccc2)c(=O)c2cc(F)c(N3CCN(C(=O)c4ccco4)CC3)cc21	0	0	53	0	64
COc1cc(OC)cc(C(=O)N(Cc2cc3cc(C)ccc3[nH]c2=O)C(C)C)c1	0	0	0	0	0
CNc1oc(-c2ccc(C)cc2)nc1P(=O)(c1ccccc1)c1ccccc1	0	-4.32	0	0	81.0
O=C(c1cc2ccccc2o1)N1CCN=C1SCc1cccc(F)c1	0	0	0	0	0
CC(NC(=O)c1cc(-c2cccs2)on1)c1ccccc1 (stereo not drawn)	0	0	0	0	0
Cc1nn(Cc2ccccc2Cl)c(C)c1C(=O)N1CCN(c2ccccc2)CC1	0	0	61.6	0	71.9
COc1cc(NS(=O)(=O)c2ccc(C)cc2C)cc(OC)c1OC	0	0	0	0	67
